The nature of test [1]: Cell Viability - N2a (AID 540).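 Further: cells exposed to compound for 40 h at 37 °C; plate controls were DMSO alone for no effect and tamoxifen control for full effect; nearly all actives have a fitted effect of over 45% in size.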 As to conditions: N2a mouse neuroblastoma cell viability; activity change, negative = cytotoxicity: at 92.2 µM (top of the series). The procedure, abridged:
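Luminescent ATP signal (CellTiter-Glo, 20 min at room temperature) served as the viability read-out after N2a cells were treated with compounds for 40 hours at 37 °C. Concentration-response data were fitted to the Hill equation for AC50.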

Test [2] is described as follows: Cell Viability - Renal Proximal Tubule (AID 545).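 Further: 0% = DMSO only and -100% = 100 µM tamoxifen; nearly all actives have a fitted effect of over 40% in size.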 As to conditions: renal proximal tubule cells viability, primary cells of rat origin; at 91.7 µM (top of the series). The procedure, abridged:
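Primary rat renal proximal tubule cells (1000/well) were treated with compounds for 40 hr at 37 °C in complete medium. Intracellular ATP was measured by CellTiter-Glo luminescence, and AC50 values came from Hill-equation fits of concentration-response data.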

Test [3] in a line: MultiTox-Fluor Cytotoxicity Assay - LYMP1-003 - Dead Cells (AID 961). Further: nearly all actives have a fitted effect of over 70% in size. Further: potency means the concentration at half of the fitted maximal effect. The procedure, abridged:
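LYMP1-003 human lymphoblastoid cells (2500/well) exposed to compound 16 h at 37 C in complete medium; dead-cell protease read with bis-AAF-R110 fluorescence (Ex/Em 485/520) after 60 min at room temperature. Normalized to DMSO and 15 uM tetraoctylammonium bromide; AC50 from Hill fit.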

Test [4] can be described thus: Cell Viability - LYMP2-003 (AID 965).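 Further: cells exposed to compounds for 24 h before reading; nearly all actives have a fitted effect of over 50% in size.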 Further: potency means the concentration at half of the fitted maximal effect.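 On activity change, negative = cytotoxicity: 0% = DMSO only and full effect = 92 µM tetraoctylammonium bromide.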 In outline: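 Human lymphoblastoid cells (2500/well) were pre-incubated 5 hr at 37 C, then exposed to compounds over a concentration range for 24 hr at 37 C. Intracellular ATP was read by CellTiter-Glo luminescence; AC50 came from Hill-equation fits.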
Test [5] in a line: Cell Viability - LYMP2-005 (AID 967). Further: potency means the concentration at half of the fitted maximal effect. In outline:
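CellTiter-Glo luminescence (cellular ATP) read-out; LYMP2-005 lymphoblastoid cells, 2500/well, 5 h pre-incubation, then 24 h compound exposure at 37 C in complete medium. Tetraoctylammonium bromide positive control; AC50 by standard Hill fit.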

Test [6] is described as follows: Cell Viability - LYMP2-009 (AID 968). Further: nearly all actives have a fitted effect of over 55% in size. Further: potency means the concentration at half of the fitted maximal effect.
A short description of test [7]: Cell Viability - LYMP2-015 (AID 971). Further: nearly all actives have a fitted effect of over 55% in size. Further: potency means the concentration at half of the fitted maximal effect. In outline:
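Luminescent ATP read-out (CellTiter-Glo) served as the viability measure after lymphoblastoid cells were exposed to compounds for 24 hours at 37 C. Concentration-response data were fitted with the Hill equation to give AC50.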

A short description of test [8]: Cell Viability - LYMP2-019 (AID 973). Further: nearly all actives have a fitted effect of over 55% in size. Further: potency means the concentration at half of the fitted maximal effect.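 On activity change, negative = cytotoxicity: 0% = DMSO alone and full effect = 92 µM tetraoctylammonium bromide.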 In outline: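 Luminescent ATP read-out (CellTiter-Glo, 30 min room temperature) served as the viability measure after 24 hr treatment of lymphoblastoid cells at 37 C. Concentration-response data were fitted to the Hill equation for AC50.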
Test [9] in a line: Cell Viability - LYMP2-021 (AID 974).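 Further: compound exposure lasts 24 hours at 37 °C; nearly all actives have a fitted effect of over 55% in size.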 Further: potency means the concentration at half of the fitted maximal effect. On activity change, negative = cytotoxicity: on the % scale 0 is the no-effect control and ±100 the full control effect. In outline: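 Plate 2500 lymphoblastoid cells per well and incubate 5 hr at 37 C. Add compounds over a concentration range and incubate 24 hr at 37 C. Add CellTiter-Glo, wait 30 min at room temperature, read luminescence.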
Test [10] in a line: Cell Viability - LYMP2-023 (AID 975). Further: nearly all actives have a fitted effect of over 55% in size. Further: potency means the concentration at half of the fitted maximal effect.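 On activity change, negative = cytotoxicity: cellular ATP measured by luciferase luminescence as viability proxy; plate controls were DMSO only for no effect and 92 µM tetraoctylammonium bromide control for full effect.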 In outline: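 2500 cells/well, 5 hr 37 C; cpd 24 hr 37 C; CellTiter-Glo, 30 min RT; luminescence. qHTS conc-response, Hill fit -> AC50. Pos ctrl tetraoctylammonium bromide.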
The nature of test [11]: Cell Viability - LYMP2-025 (AID 976). Further: potency means the concentration at half of the fitted maximal effect.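 On activity change, negative = cytotoxicity: plate controls were DMSO only for no effect and tetraoctylammonium bromide control for full effect.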 The procedure, abridged:
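Seed 2500 LYMP2-025 cells/well; 5 hr at 37 C; add compound; 24 hr at 37 C; add CellTiter-Glo; 30 min RT; read luminescence. AC50 from Hill-modelled concentration-response.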

Test [12] in a line: Cell Viability - LYMP2-002 (AID 977). Further: potency means the concentration at half of the fitted maximal effect. The procedure, abridged: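 Cytotoxicity is scored as concentration-dependent loss of cellular ATP in a human lymphoblastoid line after 24 hr compound treatment at 37 C. AC50 is obtained by modelling concentration-response data with the Hill equation.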
Test [13] in a line: Cell Viability - LYMP2-006 (AID 978). Further: nearly all actives have a fitted effect of over 60% in size. Further: potency means the concentration at half of the fitted maximal effect. On activity change, negative = cytotoxicity: on the % scale 0 is the no-effect control and ±100 the full control effect. In outline: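 Human lymphoblastoid cells, 2500 per well, were preincubated 5 hr at 37 C, then exposed to compounds for 24 hr at 37 C in complete medium. Viability was read as intracellular ATP by CellTiter-Glo luminescence; AC50 from Hill-equation fits of qHTS concentration-response data.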
A short description of test [14]: Cell Viability - LYMP2-008 (AID 980). Further: nearly all actives have a fitted effect of over 60% in size. Further: potency means the concentration at half of the fitted maximal effect. On activity change, negative = cytotoxicity: on the % scale 0 is the no-effect control and ±100 the full control effect. The procedure, abridged: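 qHTS, human lymphoblastoid line, 2500 cells/well; 5 hr preincubation, 24 hr compound, 37 C. CellTiter-Glo ATP luminescence. AC50 via Hill equation. Tetraoctylammonium bromide positive control.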
Test [15] in a line: Cell Viability - LYMP2-014 (AID 983). Further: nearly all actives have a fitted effect of over 50% in size. Further: potency means the concentration at half of the fitted maximal effect.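 On activity change, negative = cytotoxicity: plate controls were DMSO only for no effect and 92 µM tetraoctylammonium bromide for full effect.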 In outline:
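Luminescent ATP signal (CellTiter-Glo, 30 min at room temperature) serves as the viability read-out after 24 hr compound exposure at 37 C. Cells were seeded at 2500 per well and settled 5 hr beforehand.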

Test [16] is described as follows: Cell Viability - LYMP2-016 (AID 984). Further: nearly all actives have a fitted effect of over 55% in size. Further: potency means the concentration at half of the fitted maximal effect. The procedure, abridged:
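Human lymphoblastoid cells (LYMP2-016), 2500/well in complete medium, preincubated 5 hr at 37 C, then compound-treated 24 hr at 37 C. Intracellular ATP read by CellTiter-Glo luminescence after 30 min at room temperature; AC50 from Hill-equation concentration-response fits.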

Test [17] in a line: Cell Viability - LYMP2-026 (AID 989). Further: nearly all actives have a fitted effect of over 50% in size. Further: potency means the concentration at half of the fitted maximal effect. The procedure, abridged:
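Luminescent ATP signal (CellTiter-Glo, 30 min room temperature) measures viable lymphoblastoid cells after 24 hr compound treatment at 37 C. Decreased ATP reflects acute toxicity; AC50 values come from Hill-equation modeling.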

Test [18] is described as follows: Cell Viability - LYMP1-002 - Assay at 40 hr (AID 994). Further: nearly all actives have a fitted effect of over 60% in size. Further: potency means the concentration at half of the fitted maximal effect. In outline: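 Luminescent ATP signal served as the viability readout, with decreases taken as toxicity. Cells were treated with compounds across a concentration range for 40 hours at 37 C, and AC50 values came from standard Hill modeling.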
The target of test [19] is Thyroid hormone receptor beta (Homo sapiens) (UniProt P10828). As to the kind of experiment: qHTS assay for small molecule agonists of thyroid hormone receptor beta signaling (AID 588545; calls by dose curve). In outline:
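HEK 293 TR-UAS-bla; agonist mode; 18 hrs, 37 C; CCF4, ex 405/em 460 and 530 nm; norm. T3 10 nM = 100%, DMSO = 0%; Hill fit → EC50, efficacy.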
Background: Quantitative high-throughput screening tests each substance at several concentrations.

Test [20] concerns the target Retinoic acid receptor RXR-alpha (Homo sapiens) (UniProt P19793). The experiment in a line: qHTS assay for small molecule antagonists of retinoid X receptor alpha signaling (AID 588546; active means well fitted inhibition curve with a large enough effect in the signal ratio, with a control signal flat, not every such curve was filed as active; the % refers to the signal ratio;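 further: cells stimulated with 9-cis-retinoic acid as agonist; on the % scale 0 is the no-effect control and ±100 the full control effect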). As to conditions: HEK293T RXRa-UAS-bla, beta-lactamase ratio, antagonist mode. In outline:
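Beta-lactamase reporter inhibition, read as CCF4 fluorescence ratio (ex 405, em 460/530 nm) after 2 h at RT. HEK293T UAS-bla cells, 2500/well, were stimulated with 9-cis-RA at 500 or 100 nM final alongside test compound for 18 h at 37 C.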

Each structure is given as a SMILES string. Where “and” joins values, the source holds several entries; their conditions need not be identical. Equal values may be shown once. A number with no mark means an inactive call. Inconclusive results are not listed. Calls of active or inactive are those of the source. Unless noted, the call rests on the fitted dose curve; in most records, active means well fitted curve in the direction sought with a large enough effect; inconclusive means small, poorly fitted or top-dose-only effect, or another doubt; inactive means no such curve, though single readings can be large; an effect the other way counts as inactive or inconclusive.

Retinoic acid receptor RXR-alpha (Homo sapiens), sequence (P19793 whole entry, looked up): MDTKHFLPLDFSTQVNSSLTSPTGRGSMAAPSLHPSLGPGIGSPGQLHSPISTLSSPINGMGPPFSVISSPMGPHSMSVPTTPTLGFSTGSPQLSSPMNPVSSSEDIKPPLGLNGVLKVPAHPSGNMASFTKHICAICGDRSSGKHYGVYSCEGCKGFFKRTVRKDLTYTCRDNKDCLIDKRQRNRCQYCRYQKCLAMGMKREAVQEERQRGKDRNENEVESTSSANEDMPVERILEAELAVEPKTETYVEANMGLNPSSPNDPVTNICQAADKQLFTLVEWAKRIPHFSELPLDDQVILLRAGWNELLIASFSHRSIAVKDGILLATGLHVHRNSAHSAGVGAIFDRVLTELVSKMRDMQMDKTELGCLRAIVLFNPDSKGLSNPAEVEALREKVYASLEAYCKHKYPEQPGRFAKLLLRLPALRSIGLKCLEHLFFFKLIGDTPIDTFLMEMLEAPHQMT
Thyroid hormone receptor beta (Homo sapiens), sequence (P10828 whole entry, looked up): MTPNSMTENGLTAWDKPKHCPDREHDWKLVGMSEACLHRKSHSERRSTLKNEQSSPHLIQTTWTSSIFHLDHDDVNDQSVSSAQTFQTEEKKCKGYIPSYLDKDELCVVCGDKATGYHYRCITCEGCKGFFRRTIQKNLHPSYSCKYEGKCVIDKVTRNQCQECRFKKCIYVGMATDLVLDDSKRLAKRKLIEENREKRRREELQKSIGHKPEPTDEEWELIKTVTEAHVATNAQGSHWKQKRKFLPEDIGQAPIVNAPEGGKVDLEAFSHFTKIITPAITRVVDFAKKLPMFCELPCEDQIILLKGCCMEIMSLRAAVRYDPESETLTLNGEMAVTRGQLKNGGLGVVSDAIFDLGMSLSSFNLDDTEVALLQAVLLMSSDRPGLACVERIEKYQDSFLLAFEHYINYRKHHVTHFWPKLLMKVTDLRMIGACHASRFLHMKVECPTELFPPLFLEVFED

For the molecule `CC1(C)CC(N=C=O)CC(C)(CN=C=O)C1` (configuration not stated), the activity change, negative = cytotoxicity was 6.51% in test [1] and 13.5% in [2]. The Potency entry in [3], in test [4], in test [5], in [6], in test [7] and in test [8] was “inactive” throughout. Moreover, the Potency result in test [9], in [10], in test [11], in test [12], in test [13] and in [14] was “inactive” throughout. Besides, the Potency entry in test [15], in [16], in test [17] and in [18] was “inactive” in each case. Also, the call in test [19] was inactive. Further, the max response in test [20] is 12.5% and -8%.
For `CCCCOCCO`, the activity change, negative = cytotoxicity is 6.13% and -1.59% in test [1]; 5.22% and -6.35% in test [2]. Also, the Potency entry in test [3], in test [4], in test [5], in test [6], in [7] and in test [8] was “inactive” each time. Moreover, the Potency entry in test [9], in test [10], in test [11], in [12], in test [13] and in test [14] was “inactive” each time. The Potency entry in test [15], in test [16], in test [17] and in test [18] was “inactive” each time. In addition, the molecule was called inactive in test [19]. In addition, in test [20], the max response was 8.5% and -5.75% and -0.568%.
Regarding `C=CC(=O)OCCOCCOCCOCCOC(=O)C=C`, the activity change, negative = cytotoxicity was -110% (active) and -111% (active) in [1]; -95.5% (active) and -108% (active) in test [2]. Besides, the Potency in [3] is 20 µM (active) and 25.1 µM (active); in [4], 12.6 µM (active) and 15.8 µM (active); in test [5], 10 µM (active) and 15.8 µM (active); in [6] it was 15.8 µM (active); in [7] it was 25.1 µM (active) and 20 µM (active); in test [8], 25.1 µM (active) and 31.6 µM (active). Besides, the Potency in test [9] was 15.8 µM (active); in test [10] it was 25.1 µM (active) and 31.6 µM (active); in test [11], 25.1 µM (active); in test [12], 15.8 µM (active) and 25.1 µM (active); in test [13] it was 25.1 µM (active); in test [14] it was 25.1 µM (active). For the same molecule, the Potency in test [15] is 20 µM (active) and 25.1 µM (active); in [16], 20 µM (active) and 15.8 µM (active); in test [17], 15.8 µM (active) and 20 µM (active); in test [18] it was 20 µM (active) and 25.1 µM (active). Further, the call in [19] was inactive.
With `NC1=NC(S)C2N=CN=C2N1` (configuration not stated), the Potency in test [4] is 6.31 µM (active); in test [5] it was 12.6 µM (active); in test [6], 15.8 µM (active); in test [8] it was 10 µM (active); in test [9], 15.8 µM (active); in [10], 10 µM (active). In addition, the Potency in test [11] is 3.16 µM (active); in [14] it was 3.16 µM (active); in test [15] it was 15.8 µM (active); in test [17] it was 12.6 µM (active); in test [18] it was 2 µM (active). The call in test [19] was inactive. Also, the max response in [20] was 2.23%.
Turning to `ClCCCl`, the values for the activity change, negative = cytotoxicity in test [1] and in test [2] were 3.03% and -0.883%, respectively. The Potency entry in [3], in test [4], in [5], in test [6], in test [7] and in test [8] was “inactive” each time. Besides, the Potency entry in test [9], in test [10], in test [11], in test [12], in test [13] and in [14] was “inactive” throughout. The Potency result in test [15], in test [16], in test [17] and in test [18] was “inactive” throughout. The outcome in test [19] was inactive. Moreover, in test [20], the max response is -2.31% and -1.04% and -10.6%.

Source of the values: PubChem BioAssay (NCATS).
